Measured values from PubChem BioAssay (NCI).
This is part of a sample that, as a whole, favours compounds with a hit. Of some 79,000 tested, about 15% had one in any assay. A number with no mark means an inactive call. The source made the active and inactive calls. Rule as the data show it: active = growth inhibition above about 70%; inactive = the rest.

Assays:
[1] = NCI Yeast Anticancer Drug Screen. Data for the rad50 strain (AID 155);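 also: 0% = growth of vehicle-only cultures of the same strain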; settings: S. cerevisiae rad50 strain growth inhibition, active compounds read high
In short: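 Inhibition values express reduced yeast growth in compound-treated cultures relative to vehicle-treated controls.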

[2] = NCI Yeast Anticancer Drug Screen. Data for the mec2-1 strain (AID 157); settings: S. cerevisiae mec2-1 strain, active compounds read high
In short: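 Growth inhibition is read against vehicle-treated controls after compound exposure of the mec2-1 yeast strain, which is defective in DNA damage repair or cell cycle control.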

[3] = NCI Yeast Anticancer Drug Screen. Data for the sgs1 mgt1 strain (AID 161);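 also: 0% = growth of cultures given vehicle only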; settings: S. cerevisiae sgs1 mgt1 strain, active compounds read high
In short: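 This yeast growth screen uses a strain with defined DNA-repair lesions; compound-treated growth is compared with vehicle-treated growth.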

[4] = NCI Yeast Anticancer Drug Screen. Data for the cln2 rad14 strain (AID 165);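 also: 0% = growth equal to vehicle treated cultures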; settings: S. cerevisiae cln2 rad14 strain, active compounds read high
In short: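 Growth inhibition, relative to vehicle-treated controls, is the read-out. The test organism is a yeast strain with defined genetic alterations, cln2 rad14.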

[5] = NCI Yeast Anticancer Drug Screen. Data for the bub3 strain (AID 167); settings: S. cerevisiae bub3 mutant strain, active compounds read high
In short: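 Steps: expose the mutant yeast strain to compound; grow alongside vehicle-treated cultures; measure growth; express inhibition against the vehicle cultures.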

[6] = NCI Yeast Anticancer Drug Screen. Data for the mlh1 rad18 strain (AID 175); settings: S. cerevisiae mlh1 rad18 strain growth inhibition, active compounds read high
In short: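 Cells of a genetically altered yeast strain, deficient in DNA damage repair, were treated with compound. Their growth was then compared with that of vehicle-treated cultures to give inhibition.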

[7] = at 5.0 µM (retest, dose inferred, filed as 0.5)
[8] = at 50.0 µM (retest, dose inferred, filed as 5.0)

| SMILES | growth inhibition [1, 7] [%] | growth inhibition [1, 8] | growth inhibition ([1]; at 50.0 µM) | growth inhibition [2, 7] | growth inhibition [2, 8] | growth inhibition ([2]; at 50.0 µM) | growth inhibition [3, 7] [%] | growth inhibition [3, 8] | growth inhibition ([3]; at 50.0 µM) | growth inhibition [4, 7] [%] | growth inhibition [4, 8] | growth inhibition ([4]; at 50.0 µM) | growth inhibition [5, 7] | growth inhibition [5, 8] | growth inhibition ([5]; at 50.0 µM) | growth inhibition [6, 7] [%] | growth inhibition [6, 8] | growth inhibition ([6]; at 50.0 µM) |
| --- | --- | --- | --- | --- | --- | --- | --- | --- | --- | --- | --- | --- | --- | --- | --- | --- | --- | --- |
| NCCSC1(O)C(=O)c2ccccc2-c2ccccc21 (stereo not given) | 6 | 98% (active) | 98.8% (active) | 84% (active) | 99% (active) | 98.2% (active) | 32 | 99% (active) | 99.1% (active) | -14 | 99% (active) | 96.2% (active) | 79% (active) | 99% (active) | 97.8% (active) | 57 | 99% (active) | 98.8% (active) |
| COc1cc2c(cc1O)C1Cc3ccc(OC)c(O)c3C(C2)N1C (stereo not given) | 22 | 21% | 66.3% | 22% | 10% | -3.45% | 16 | 13% | -4.65% | 22 | 19% | -5.45% | 16% | 24% | -5.65% | 23 | 20% | -68% |
| O=S(=O)(O)c1ccc(O)c2cc(Nc3ccccc3)ccc12 | -3 | -26% | 44% | -3% | -29% | 20.9% | -4 | -31% | 26.2% | 2 | -37% | -28.6% | 2% | -25% | 11.6% | 3 | -23% | 25.5% |
| CNC(=O)OC(C)CN1c2ccccc2Sc2ccccc21 (stereo not given) | -10 | 97% (active) | 90.2% (active) | -21% | 98% (active) | 92.2% (active) | 5 | 96% (active) | 93.1% (active) | -1 | 93% (active) | 90.3% (active) | 1% | 98% (active) | 91.7% (active) | -11 | 98% (active) | 91.4% (active) |
| CCCCCC(CCCCC)C(=O)O | 0 | 63% | 78.6% (active) | -7% | 52% | 70.2% (active) | -20 | 48% | 72% (active) | -11 | 50% | 78% (active) | -5% | 29% | 66.2% | -1 | 60% | 79.5% (active) |
| COc1ccc2c(C)cc(N/N=C/c3ccc(OC)c4ccccc34)nc2c1 | 27 | 98% (active) | 89.7% (active) | 51% | 99% (active) | 36.8% | 66 | 99% (active) | 91% (active) | 0 | 99% (active) | 35.5% | 9% | 99% (active) | 52% | 42 | 98% (active) | 39.9% |
| C[CH2][Sn]([CH2]C)([O]C(=O)c1c(F)cccc1F)[O][Sn]([CH2]C)([CH2]C)[O]C(=O)c1c(F)cccc1F | 40 | 89% (active) | 81.3% (active) | 34% | 95% (active) | 81.8% (active) | 36 | 95% (active) | 83.2% (active) | 28 | 84% (active) | 72.4% (active) | 45% | 72% (active) | 78.5% (active) | 44 | 93% (active) | 78.2% (active) |
| CCN(CC)C(=S)N/N=C/c1cc([N+](=O)[O-])ccc1O | -21 | 63% | 37% | 15% | 88% (active) | 79.8% (active) | 36 | 87% (active) | 54.4% | -3 | 66% | 59% | 16% | 76% (active) | 56.5% | 12 | 80% (active) | 14.8% |
| C[N+](C)(C)c1nc(N)nc2c1ncn2C1OC(CO)C(O)C1O (stereo not given) | 9 | 15% | 29.5% | 12% | -11% | 6.5% | 9 | 3% | -40.6% | -20 | -2% | 70.3% (active) | 1% | -1% | -27.2% | 5 | 16% | 11% |
| CCOC(=O)/C=C(\C)Sc1cc(O)c2ccccc2c1O | -3 | 22% | 68.9% | -1% | 28% | 79.5% (active) | 1 | 37% | 72.5% (active) | 1 | 3% | 8% | -5% | 15% | 73% (active) | -2 | 53% | 76.1% (active) |
